Compound activity: PubChem, National Center for Advancing Translational Sciences (NCATS)
NPC1 promoter act – NPC1 promoter activation. Huh7 NPC1 promoter luciferase reporter, 24 h. Potency, µM (doses to about 9.22 µM), for inactives: at the highest dose activation, hits mostly activators. 2.4% of 320,000 active; also: % of control where 0% means no effect; nearly all actives have a fitted effect of over 60% in size
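In 1536-well qHTS, Huh7 cells harboring an NPC1 promoter–luciferase construct received compound for 24 h; activation was quantified by luminescence following luciferase reagent addition.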
SMN2 splice up – increases expression of the SMN2 splice variant; HEK293 SMN2-luciferase splicing reporter, luminescence, 30-36 h; Potency, µM (series often up to 46.1 µM), inactives show at the highest dose activity change, positive = activation, actives largely listed as activators; 2.8% of 210,000 active; AID 1458; also: % of control where 0% means no effect; nearly all actives have a fitted effect of over 55% in size
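HEK293 cells carry an SMN2 minigene-luciferase reporter in which exon 7 inclusion puts luciferase in frame. Cells were seeded at 2000 cells/well, attached for 10-12 hours, then exposed to compounds for 30-36 hours at 37C before ONE-Glo luminescence.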
KinaseGlo FLuc – counter-screen: inhibitors of Kinase-Glo firefly luciferase | Q27757 | Kinase-Glo luciferase, ATP luminescence, 8 min | Potency, µM (doses to about 38.3 µM), inactives show top-dose activity change, negative = inhibition, actives largely listed as inhibitors | 0.28% of 200,000 active; also: % is scaled to controls: 0 for no effect and ±100 for the full control effect; nearly all actives have a fitted effect of over 60% in size
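Inhibition of Kinase-Glo luciferase light generation was assessed at 10 uM ATP in pH 7.2 imidazole buffer, with luminescence measured after eight minutes at ambient temperature.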
Rab9 prom act – activators of Rab9 promoter; Potency, µM (top dose mostly 9.22 µM), inactives show top-dose activation, negative = inhibition, usual class: activators; 2.8% of 320,000 active; AID 485297; Huh7 Rab9 promoter-luciferase reporter, luminescence, 24 h; also: % of control where 0% means no effect; nearly all actives have a fitted effect of over 60% in size
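Cell-based reporter: Huh7 stable for Rab9 promoter-driven luciferase, plated in reduced-serum medium with 10% FBS at 1500 cells/well, compound-treated 24 h at 37 °C, luminescence read after 10 min reagent.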
ELG1 genotox – inducers of genotoxicity in HEK293T ELG1-luciferase cells; HEK293T ELG1-luciferase reporter, luminescence, 16 h; Potency, µM (titrated, usually from 46 µM), without a hit: top-dose activity change, positive = activation, usual class: activators; 1.3% of 330,000 active; also: % of control where 0% means no effect; nearly all actives have a fitted effect of over 60% in size
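ELG1-luciferase HEK293T cells, 2,000/well; compound pinned in; 16 hr, 37 °C, 5% CO2; ONE-Glo, 30 min RT; luminescence on CCD imager.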
FLuc counter – inhibits or activates purified firefly luciferase, miR-21 counter-screen; P08659; purified FLuc, Km substrates, luminescence inhibition; Potency, µM (series often up to 57.5 µM), for the others: at the highest dose activity change, negative = inhibition, usual class: inhibitors; 6.9% of 360,000 active;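 also: plate controls were vehicle for no effect and reference inhibitor for full effect; nearly all actives have a fitted effect of over 55% in size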
Target sequence (P08659 whole entry, looked up): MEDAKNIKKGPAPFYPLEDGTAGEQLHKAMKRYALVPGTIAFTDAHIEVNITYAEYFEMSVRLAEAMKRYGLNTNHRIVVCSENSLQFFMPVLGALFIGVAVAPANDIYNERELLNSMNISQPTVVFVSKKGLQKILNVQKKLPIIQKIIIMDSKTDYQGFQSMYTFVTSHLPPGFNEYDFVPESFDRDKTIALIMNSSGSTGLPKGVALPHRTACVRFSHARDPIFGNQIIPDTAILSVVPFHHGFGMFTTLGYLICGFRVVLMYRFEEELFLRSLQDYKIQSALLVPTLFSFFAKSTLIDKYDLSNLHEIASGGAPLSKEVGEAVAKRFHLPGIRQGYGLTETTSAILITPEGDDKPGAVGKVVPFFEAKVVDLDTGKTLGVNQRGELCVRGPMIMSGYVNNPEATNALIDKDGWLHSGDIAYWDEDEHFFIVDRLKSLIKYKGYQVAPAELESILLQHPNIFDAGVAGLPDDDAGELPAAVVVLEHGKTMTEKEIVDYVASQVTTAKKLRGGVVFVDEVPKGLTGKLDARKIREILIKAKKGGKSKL
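Purified P. pyralis luciferase, 10 nM final, with Km-level 10 uM D-luciferin and 10 uM ATP in 50 mM Tris acetate pH 7.5, 10 mM Mg acetate, 0.01% Tween-20, 0.05% BSA; 6-point qHTS titration about 60 µM downward; luminescence read.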
* marks the source's active call; other numbers are inactive results; [ ] = another dose, or the depositor's remark. A selection: hits, their analogues and other compounds. The true share with any hit is near 7.3%. Calls follow the shape of the dose curve; as a rule, active = well fitted curve in the direction sought with a large enough effect; inconclusive = small, poorly fitted or top-dose-only effect, or another doubt; inactive = no such curve, though single readings can be large; an effect the other way counts as inactive or inconclusive. Potency is read from the fitted curve at half-maximal effect.

How did COc1ccc(-c2cc(C)nc3c(-c4ccc(OC)c(OC)c4)c(C)nn23)cc1 do in these assays?
SMN2 splice up: 3%; FLuc counter: 6%

How did Cc1ccc2nc(-c3ccc(O)cc3)oc2c1 do in these assays?
NPC1 promoter act: 2.5µM*; Rab9 prom act: inconclusive; ELG1 genotox: inconclusive; FLuc counter: 0.95µM*

Results for O=C(/C=C/c1ccccc1Cl)N1CCOCC1 ?
NPC1 promoter act: 23%; Rab9 prom act: 4%; ELG1 genotox: 13%; FLuc counter: inconclusive

What do the screens show for `COc1ccc(C(=O)Nc2ccc3ccccc3n2)c(OC)c1OC`?
NPC1 promoter act: inconclusive; Rab9 prom act: inconclusive; ELG1 genotox: 0.33µM*; FLuc counter: 0.21µM*

How did O=Nc1ccc(NOC(=O)c2ccc(Br)cc2)cc1 do in these assays?
NPC1 promoter act: 3%; SMN2 splice up: 3%; KinaseGlo FLuc: -1%; Rab9 prom act: -5%; ELG1 genotox: -2%; FLuc counter: 0.076µM*

How did CCc1cccc(NC(=O)C(NS(=O)(=O)c2ccc3nc(C)sc3c2)C(C)C)c1 (stereo not drawn) do in these assays?
SMN2 splice up: 16%; FLuc counter: -3%

Results for O=C(Nc1ccon1)c1ccc(Cl)s1 ?
NPC1 promoter act: 13%; SMN2 splice up: 7%; KinaseGlo FLuc: 0%; Rab9 prom act: 0%; ELG1 genotox: -4%; FLuc counter: -3%

How did O=C(N/N=C/c1ccc[nH]1)c1cc(-c2cccs2)nc2ccccc12 do in these assays?
NPC1 promoter act: -5%; SMN2 splice up: 1%; KinaseGlo FLuc: 1%; Rab9 prom act: -1%; ELG1 genotox: -15%; FLuc counter: 15µM*

Results for COc1ccc(OC)c(C=Nc2ccccc2-c2nc3ccccc3[nH]2)c1 ?
NPC1 promoter act: inconclusive; SMN2 splice up: 13µM*; KinaseGlo FLuc: -1%; Rab9 prom act: inconclusive; ELG1 genotox: inconclusive; FLuc counter: 4.8µM*

Results for CCC1CN(C(=O)Nc2ccc(Br)cc2F)c2ccccc2S1 (stereo not drawn) ?
FLuc counter: -2%

How did C/C(=N\NC(=O)c1ccc(F)cc1)c1cccc(NC(=O)c2cccc(F)c2)c1 do in these assays?
NPC1 promoter act: 5%; Rab9 prom act: 5%; ELG1 genotox: -8%; FLuc counter: -18%

How did O=C(CSc1nc2ccccc2s1)c1ccc(O)cc1O do in these assays?
NPC1 promoter act: inconclusive; Rab9 prom act: 0%[1.84 µM]; ELG1 genotox: 10%; FLuc counter: 13µM*

What do the screens show for `Cc1ccc(OCc2cc(C(=O)N(CCO)Cc3cccs3)no2)cc1C`?
NPC1 promoter act: 4µM*; Rab9 prom act: 3.5µM*; ELG1 genotox: inconclusive; FLuc counter: 27µM*

How did CCCCSc1nnc(-c2c[nH]c3ccccc23)n1C do in these assays?
NPC1 promoter act: inconclusive; SMN2 splice up: -9%; KinaseGlo FLuc: -4%; Rab9 prom act: inconclusive; ELG1 genotox: inconclusive; FLuc counter: 15µM*

How did COc1cc(CN(C(=O)COc2ccccc2)c2ccccn2)cc(OC)c1OC do in these assays?
FLuc counter: -10%

How did CCOc1ccc(/C=C/c2nc3ccccc3n2S(=O)(=O)c2cccc(Cl)c2)cc1 do in these assays?
SMN2 splice up: 5µM*; FLuc counter: 0.95µM*

Results for CC1CCc2nc(NC(=O)C3CC3)sc2C1 (stereo not drawn) ?
NPC1 promoter act: inconclusive; SMN2 splice up: inconclusive; KinaseGlo FLuc: -6%; Rab9 prom act: inconclusive; ELG1 genotox: 16%; FLuc counter: 24µM*

What do the screens show for `COc1cc(O)ccc1-c1nc2cc(C)ccn2c1Nc1ccccc1C`?
SMN2 splice up: inconclusive; FLuc counter: -21%

Results for CCN(CC)c1ccc(/C=C(/C#N)C(=O)NC(C)C)o1 ?
NPC1 promoter act: 8%; SMN2 splice up: 25%; KinaseGlo FLuc: 1%; Rab9 prom act: 27%; ELG1 genotox: 19%; FLuc counter: inconclusive
